Assay results taken from PubChem BioAssay (NCI).
Compounds without any hit were thinned out: in the full panel of roughly 83,000, 20% have a hit.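 Cell lines were cultured in 96-well plates, exposed to a single compound concentration, and assessed for percent growth 48 hours later.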 Activity calls are given as the source filed them. Rule for the calls: active = growth percent below 10; inactive = the rest.

Assays:
Test in all cases: NCI-60 one-dose screen, 48 h (100 = growth as untreated, 0 = no growth, -100 = all killed)
HCT-15 colon = details: 10 µM unless noted
HT29 colon = details: 10 µM unless noted
SNB-75 CNS = details: 10 µM unless noted
SNB-19 CNS = details: 10 µM unless noted
U251 CNS = details: 10 µM unless noted
PC-3 prostate = details: 10 µM unless noted
SK-MEL-5 melanoma = details: 10 µM unless noted
UACC-62 melanoma = details: 10 µM unless noted
LOX IMVI melanoma = details: 10 µM unless noted
SK-MEL-28 melanoma = details: 10 µM unless noted
SK-MEL-2 melanoma = details: 10 µM
SN12C renal = details: 10 µM unless noted
UO-31 renal = details: 10 µM unless noted
TK-10 renal = details: 10 µM unless noted
ACHN renal = details: 10 µM unless noted
CAKI-1 renal = details: 10 µM unless noted
A498 renal = details: 10 µM unless noted
CCRF-CEM leukemia = details: 10 µM unless noted
MOLT-4 leukemia = details: 10 µM unless noted
EKVX NSCLC = details: 10 µM unless noted

Measured: growth

COc1cc(C2CC(c3ccc(Cl)cc3)=NN2c2ccc(Cl)cc2)cc(OC)c1OC (configuration not stated)
inactive: HCT-15 colon 91.2% | HT29 colon 94.7% | SNB-75 CNS 58.7% | SNB-19 CNS 88.1% | U251 CNS 85.1% | PC-3 prostate 64.1% | SK-MEL-5 melanoma 97.9% | UACC-62 melanoma 77% | LOX IMVI melanoma 99.8% | SK-MEL-28 melanoma 96.1% | SK-MEL-2 melanoma 98.8% | SN12C renal 88.4% | UO-31 renal 77.1% | TK-10 renal 98% | ACHN renal 86% | CAKI-1 renal 82.3% | A498 renal 88% | CCRF-CEM leukemia 84.7% | MOLT-4 leukemia 67.8%

COc1cc(Nc2ncc3c(n2)-c2ccc(Cl)cc2C(c2c(F)cccc2OC)=NC3)ccc1C(=O)O
inactive: HCT-15 colon 37.2% | HT29 colon 40.7% | SNB-75 CNS 91.6% | SNB-19 CNS 74.1% | U251 CNS 51.6% | PC-3 prostate 60.7% | SK-MEL-5 melanoma 67.8% | UACC-62 melanoma 64.6% | LOX IMVI melanoma 35.9% | SK-MEL-28 melanoma 84.7% | EKVX NSCLC 89.9% | SN12C renal 72.6% | UO-31 renal 51.7% | TK-10 renal 63.9% | ACHN renal 64.4% | CAKI-1 renal 68.2% | A498 renal 63.2% | CCRF-CEM leukemia 47.2% | MOLT-4 leukemia 52.8%

COc1ccc2c(c1)cn1c3ccc(O)cc3nc(N)c21
inactive: HCT-15 colon 18.5% | HT29 colon 21.2% | SNB-75 CNS 15% | SNB-19 CNS 26.9% | U251 CNS 23.7% | PC-3 prostate 19.9% | SK-MEL-5 melanoma 17.8% | UACC-62 melanoma 32.5% | LOX IMVI melanoma 24.2% | SK-MEL-28 melanoma 42.6% | EKVX NSCLC 41% | SN12C renal 34.6% | UO-31 renal 15.6% | TK-10 renal 25.2% | ACHN renal 27.4% | CAKI-1 renal 26.9% | A498 renal 38.6% | CCRF-CEM leukemia 23% | MOLT-4 leukemia 18.5%

CN1CCN(CC(=O)Nc2ccc(-c3nc4ccccc4s3)cc2)CC1
inactive: HCT-15 colon 52.9% | HT29 colon 39.6% | SNB-75 CNS 73.1% | SNB-19 CNS 89.7% | U251 CNS 67.5% | PC-3 prostate 83.6% | SK-MEL-5 melanoma 73.7% | SK-MEL-28 melanoma 33.8% | EKVX NSCLC 83.7% | SN12C renal 77.7% | UO-31 renal 57.5% | TK-10 renal 94.8% | ACHN renal 71.2% | CAKI-1 renal 73.5% | A498 renal 59.5% | CCRF-CEM leukemia 63.7% | MOLT-4 leukemia 78%
active: UACC-62 melanoma -35.8% | LOX IMVI melanoma -33.7%

Cc1c(NC(=O)OC[C@@H]2COCCN2)cn2ncnc(Nc3ccc4c(cnn4Cc4cccc(F)c4)c3)c12
active: HCT-15 colon 4.13% | HT29 colon -6.28% | SNB-75 CNS -70.7% | SNB-19 CNS 6.8% | U251 CNS -6.22% | PC-3 prostate 9.24% | SK-MEL-5 melanoma -46.4% | UACC-62 melanoma -14.7% | LOX IMVI melanoma -11% | SK-MEL-28 melanoma -10.1% | EKVX NSCLC 4.4% | SN12C renal 0.74% | UO-31 renal -40.5% | TK-10 renal -7.43% | ACHN renal -0.373% | CAKI-1 renal -2.81% | A498 renal -68.8% | CCRF-CEM leukemia 6.97% | MOLT-4 leukemia 1.8%

Cc1[nH]c(/C=C2\C(=O)Nc3ccc(F)cc32)c(C)c1C(=O)NC[C@H](O)CN1CCOCC1
active: HT29 colon 9.81% | LOX IMVI melanoma 9.27% | UO-31 renal -1.44% | CAKI-1 renal 4.97%
inactive: HCT-15 colon 19.1% | SNB-75 CNS 35.2% | SNB-19 CNS 96.7% | U251 CNS 60.5% | PC-3 prostate 36.2% | SK-MEL-5 melanoma 21.4% | UACC-62 melanoma 29.9% | SK-MEL-28 melanoma 17.7% | EKVX NSCLC 44.9% | SN12C renal 27.6% | TK-10 renal 50.1% | ACHN renal 23.8% | A498 renal 30.5% | CCRF-CEM leukemia 33% | MOLT-4 leukemia 15.7%

CCCCCc1ccc(C)cc1OC(=O)CCl
inactive: HCT-15 colon 110% | HT29 colon 100% | SNB-75 CNS 90% | SNB-19 CNS 105% | U251 CNS 101% | PC-3 prostate 88.4% | SK-MEL-5 melanoma 103% | UACC-62 melanoma 113% | LOX IMVI melanoma 106% | SK-MEL-28 melanoma 113% | EKVX NSCLC 117% | SN12C renal 110% | UO-31 renal 66.9% | TK-10 renal 105% | ACHN renal 105% | CAKI-1 renal 91.7% | A498 renal 105% | CCRF-CEM leukemia 102% | MOLT-4 leukemia 102%

COc1ccc(-c2ccc3c(N4CCOC[C@@H]4C)nc(N4CCOC[C@@H]4C)nc3n2)cc1CO
active: HCT-15 colon 6.93% | HT29 colon 6.32% | SNB-75 CNS -44.9% | SNB-19 CNS 9.71% | U251 CNS 7.15% | PC-3 prostate 9.37% | SK-MEL-5 melanoma -26.8% | UACC-62 melanoma -32.3% | LOX IMVI melanoma 1.2% | SK-MEL-28 melanoma -17.1% | EKVX NSCLC 7.48% | SN12C renal 9.9% | UO-31 renal -13% | TK-10 renal -30.8% | ACHN renal 5.54% | CAKI-1 renal -14.6% | A498 renal -35.4%
inactive: CCRF-CEM leukemia 16.4% | MOLT-4 leukemia 11.6%

Cc1cc(Nc2cc(N3CCN(C)CC3)nc(/C=C/c3ccccc3)n2)n[nH]1
inactive: HCT-15 colon 13.4% | SNB-19 CNS 14% | PC-3 prostate 16.5% | EKVX NSCLC 36.1% | SN12C renal 11.7% | CCRF-CEM leukemia 13.8%
active: HT29 colon -34.3% | SNB-75 CNS -97.1% | U251 CNS -29.9% | SK-MEL-5 melanoma -88.7% | UACC-62 melanoma -69.9% | LOX IMVI melanoma -92.6% | SK-MEL-28 melanoma -65.4% | UO-31 renal -53.8% | TK-10 renal -0.298% | ACHN renal 0.23% | CAKI-1 renal -45.3% | A498 renal -86.7% | MOLT-4 leukemia -5.35%

CS(=O)(=O)N1CCN(Cc2cc3nc(-c4cccc5[nH]ncc45)nc(N4CCOCC4)c3s2)CC1
inactive: HCT-15 colon 19.3% | HT29 colon 11.4% | SNB-19 CNS 34.9% | U251 CNS 34% | PC-3 prostate 18.2% | SK-MEL-5 melanoma 33.5% | LOX IMVI melanoma 15.5% | SK-MEL-28 melanoma 10.6% | EKVX NSCLC 19.9% | SN12C renal 17.2% | CCRF-CEM leukemia 36.3% | MOLT-4 leukemia 12.3%
active: SNB-75 CNS -25.6% | UACC-62 melanoma -14.2% | UO-31 renal -14.7% | TK-10 renal 0.78% | ACHN renal 6.84% | CAKI-1 renal 7.35% | A498 renal -47.6%

CCCCN1C(=O)c2cccc3c(-c4ccc5c(c4)ncn5C4CCCCC4)ccc(c23)C1=O
inactive: HCT-15 colon 106% | HT29 colon 84.1% | SNB-75 CNS 92.3% | SNB-19 CNS 106% | U251 CNS 98.3% | PC-3 prostate 94.3% | SK-MEL-5 melanoma 107% | UACC-62 melanoma 92.8% | LOX IMVI melanoma 102% | SK-MEL-28 melanoma 117% | EKVX NSCLC 99.8% | SN12C renal 105% | UO-31 renal 82.1% | TK-10 renal 102% | ACHN renal 107% | CAKI-1 renal 93.7% | A498 renal 118% | CCRF-CEM leukemia 113% | MOLT-4 leukemia 94.7%

CC(=O)C(C(C)=O)C(c1ccccc1)C(C(C)=O)C(C)=O
inactive: HCT-15 colon 100% | HT29 colon 98.5% | SNB-75 CNS 95.1% | SNB-19 CNS 102% | U251 CNS 93.5% | PC-3 prostate 89.8% | SK-MEL-5 melanoma 97.2% | UACC-62 melanoma 98.2% | LOX IMVI melanoma 94.4% | SK-MEL-28 melanoma 103% | SK-MEL-2 melanoma 100% | EKVX NSCLC 96.9% | UO-31 renal 90.9% | TK-10 renal 98.1% | ACHN renal 106% | CCRF-CEM leukemia 93.5% | MOLT-4 leukemia 104%

O=C(NOCCO)c1cc(CN2OCCCC2=O)c(F)c(F)c1Nc1ccc(I)cc1F
active: HT29 colon 8.15% | UACC-62 melanoma 4% | SK-MEL-28 melanoma 3.09% | A498 renal -33%
inactive: HCT-15 colon 50.6% | SNB-75 CNS 71.5% | SNB-19 CNS 51.8% | U251 CNS 40.6% | PC-3 prostate 99.3% | SK-MEL-5 melanoma 45.7% | LOX IMVI melanoma 19.4% | EKVX NSCLC 46% | SN12C renal 49.5% | UO-31 renal 15% | TK-10 renal 36.4% | ACHN renal 49.5% | CAKI-1 renal 40.8% | CCRF-CEM leukemia 101% | MOLT-4 leukemia 76.6%

Ic1ccccc1-c1ccccc1
inactive: HCT-15 colon 112% | HT29 colon 114% | SNB-75 CNS 95.3% | SNB-19 CNS 101% | U251 CNS 105% | PC-3 prostate 99.9% | SK-MEL-5 melanoma 111% | UACC-62 melanoma 100% | LOX IMVI melanoma 103% | SK-MEL-28 melanoma 113% | EKVX NSCLC 120% | SN12C renal 101% | UO-31 renal 85.5% | TK-10 renal 106% | ACHN renal 109% | CAKI-1 renal 111% | A498 renal 89.8% | CCRF-CEM leukemia 90.1% | MOLT-4 leukemia 101%

CC[C@H](Nc1ncnc2nc[nH]c12)c1nc2cccc(F)c2c(=O)n1-c1ccccc1
inactive: HCT-15 colon 88.9% | HT29 colon 50.4% | SNB-75 CNS 25.8% | SNB-19 CNS 71.5% | U251 CNS 77% | PC-3 prostate 50.9% | SK-MEL-5 melanoma 80.2% | UACC-62 melanoma 39.1% | LOX IMVI melanoma 74.6% | SK-MEL-28 melanoma 69.3% | EKVX NSCLC 80.1% | SN12C renal 51.6% | UO-31 renal 31.3% | TK-10 renal 17.4% | ACHN renal 41.5% | CAKI-1 renal 52.9% | CCRF-CEM leukemia 52.3% | MOLT-4 leukemia 62.2%
active: A498 renal -14.3%

CN(C)C[C@@H]1CCn2cc(c3ccccc32)C2=C(C(=O)NC2=O)c2cn(c3ccccc23)CCO1
active: HCT-15 colon -31.7% | HT29 colon 0.848% | SNB-75 CNS -76.1% | U251 CNS -70.8% | PC-3 prostate 0.163% | LOX IMVI melanoma -70.1% | SK-MEL-28 melanoma -92.6% | SN12C renal -59.7% | UO-31 renal -49.1% | ACHN renal -89.9% | CAKI-1 renal -3.96% | A498 renal -4.95% | CCRF-CEM leukemia -0.337% | MOLT-4 leukemia -4.3%
inactive: SNB-19 CNS 15.3% | SK-MEL-5 melanoma 22.5% | UACC-62 melanoma 43% | EKVX NSCLC 30.5% | TK-10 renal 11.5%
